Growth inhibition data for nine molecules are collected here from PubChem BioAssay (NCI).

Assay [1] can be described thus: NCI Yeast Anticancer Drug Screen. Data for the rad50 strain (AID 155).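 Also: 0% = growth of vehicle-only cultures of the same strain.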 Conditions: S. cerevisiae rad50 strain growth inhibition, active compounds read high. The method, boiled down:
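Readout: growth inhibition relative to vehicle-treated cultures. Compound exposure was carried out in a genetically defined yeast strain deficient in DNA damage repair.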

Assay [2] can be described thus: NCI Yeast Anticancer Drug Screen. Data for the mec2-1 strain (AID 157). Conditions: S. cerevisiae mec2-1 strain, active compounds read high. A digest of the protocol: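 Readout is yeast growth inhibition, normalised to vehicle-treated controls, in the mec2-1 strain exposed to compound.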
The nature of assay [3]: NCI Yeast Anticancer Drug Screen. Data for the sgs1 mgt1 strain (AID 161).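 Also: 0% = growth of cultures given vehicle only.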 Conditions: S. cerevisiae sgs1 mgt1 strain, active compounds read high. The method, boiled down:
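Yeast cells carrying a defined DNA-repair defect were exposed to test compounds. Growth inhibition was measured relative to vehicle-treated controls.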

Assay [4] can be described thus: NCI Yeast Anticancer Drug Screen. Data for the cln2 rad14 strain (AID 165).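 Also: 0% = growth equal to vehicle treated cultures.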 Conditions: S. cerevisiae cln2 rad14 strain, active compounds read high. A digest of the protocol:
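Relative to vehicle controls, growth inhibition of compound-treated cln2 rad14 yeast was recorded.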

Assay [5] is described as follows: NCI Yeast Anticancer Drug Screen. Data for the bub3 strain (AID 167). Conditions: S. cerevisiae bub3 mutant strain, active compounds read high. A digest of the protocol: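 Readout: yeast growth inhibition, expressed relative to vehicle-only wells. The test organism is a mutant strain from a panel with lesions in DNA repair or checkpoint genes.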
Assay [6] can be described thus: NCI Yeast Anticancer Drug Screen. Data for the mlh1 rad18 strain (AID 175). Conditions: S. cerevisiae mlh1 rad18 strain growth inhibition, active compounds read high. The method, boiled down:
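Test agents were incubated with a yeast strain of defined genotype (DNA damage repair defect). Inhibition of growth was derived by comparison with vehicle-exposed cultures.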

Where [7] appears, read: at 5.0 µM (retest, dose inferred, filed as 0.5).
The mark [8] stands for this setting: at 50.0 µM (retest, dose inferred, filed as 5.0).

Molecules are shown by their SMILES. This is part of a sample that, as a whole, favours compounds with a hit. Of some 79,000 tested, about 15% had one in any assay. Unmarked numbers belong to inactive results. Activity calls are given as the source filed them. Rule as the data show it: active = growth inhibition above about 70%; inactive = the rest.

On to `CSC(C=P(c1ccccc1)(c1ccccc1)c1ccccc1)=Nc1ccccc1`, for which the growth inhibition in assay [1] (setting [7]) is 58%; in assay [1] (setting [8]) it was 98% (active); in assay [1] (at 50.0 µM) it was 96.8% (active); in assay [2] (setting [7]) it was 22%; in assay [2] (setting [8]), 96% (active); in assay [2] (at 50.0 µM) it was 99% (active). In addition, the growth inhibition was 23% in assay [3] (setting [7]); 98% (active) in assay [3] (setting [8]); 95.5% (active) in assay [3] (at 50.0 µM); 3% in assay [4] (setting [7]); 97% (active) in assay [4] (setting [8]); 98.3% (active) in assay [4] (at 50.0 µM). For the same molecule, the growth inhibition is 16% in assay [5] (setting [7]); 97% (active) in assay [5] (setting [8]); 98.2% (active) in assay [5] (at 50.0 µM); 15% in assay [6] (setting [7]); 97% (active) in assay [6] (setting [8]); 95.7% (active) in assay [6] (at 50.0 µM).
For the molecule `Nc1ccc(/C=C2/c3ccccc3-c3nc4ccccc4cc32)cc1`, the growth inhibition was 3% in assay [1] (setting [7]); 87% (active) in assay [1] (setting [8]); 78.9% (active) in assay [1] (at 50.0 µM); 0% in assay [2] (setting [7]); 63% in assay [2] (setting [8]); 15.6% in assay [2] (at 50.0 µM). Besides, the growth inhibition is -4% in assay [3] (setting [7]); 77% (active) in assay [3] (setting [8]); 59.9% in assay [3] (at 50.0 µM); -4% in assay [4] (setting [7]); 33% in assay [4] (setting [8]); 5% in assay [4] (at 50.0 µM). For the same molecule, the growth inhibition in assay [5] (setting [7]) was -1%; in assay [5] (setting [8]) it was 57%; in assay [5] (at 50.0 µM) it was 6.8%; in assay [6] (setting [7]), 1%; in assay [6] (setting [8]), 85% (active); in assay [6] (at 50.0 µM), 52.1%.
Regarding `CC1(c2cccs2)C(C#N)(C#N)C1(C#N)C#N`, the growth inhibition in assay [1] (setting [7]) was 17%; in assay [1] (setting [8]) it was 42%; in assay [1] (at 50.0 µM), 92.8% (active); in assay [2] (setting [7]), 9%; in assay [2] (setting [8]) it was 44%; in assay [2] (at 50.0 µM) it was 95.8% (active). In addition, the growth inhibition is 17% in assay [3] (setting [7]); 39% in assay [3] (setting [8]); 96% (active) in assay [3] (at 50.0 µM); -5% in assay [4] (setting [7]); 30% in assay [4] (setting [8]); 98.4% (active) in assay [4] (at 50.0 µM). The growth inhibition in assay [5] (setting [7]) is -4%; in assay [5] (setting [8]) it was 36%; in assay [5] (at 50.0 µM), 95.5% (active); in assay [6] (setting [7]), 9%; in assay [6] (setting [8]), 47%; in assay [6] (at 50.0 µM), 98.5% (active).
As for `Cc1cc(C)n2nc(N)c(C#N)c2c1C#N`, the growth inhibition was -2% in assay [1] (setting [7]); 1% in assay [1] (setting [8]); 17.2% in assay [1] (at 50.0 µM); 1% in assay [2] (setting [7]); 0% in assay [2] (setting [8]); 7.85% in assay [2] (at 50.0 µM). Also, the growth inhibition in assay [3] (setting [7]) was 2%; in assay [3] (setting [8]) it was 8%; in assay [3] (at 50.0 µM), 0.85%; in assay [4] (setting [7]) it was -2%; in assay [4] (setting [8]), 2%; in assay [4] (at 50.0 µM), 11.7%. In addition, the growth inhibition in assay [5] (setting [7]) is -1%; in assay [5] (setting [8]), -3%; in assay [5] (at 50.0 µM), 47.7%; in assay [6] (setting [7]), -1%; in assay [6] (setting [8]) it was 7%; in assay [6] (at 50.0 µM), 62%.
Consider `C=C(C)C1(C(=O)OCC(Cl)(Cl)Cl)NC(=O)C(NC(=O)COc2ccccc2)=CO1` (configuration not stated), for which the growth inhibition in assay [1] (setting [7]) was 26%; in assay [1] (setting [8]), 66%; in assay [1] (at 50.0 µM) it was 94.8% (active); in assay [2] (setting [7]) it was 4%; in assay [2] (setting [8]) it was 68%; in assay [2] (at 50.0 µM), 86.8% (active). Besides, the growth inhibition in assay [3] (setting [7]) was 8%; in assay [3] (setting [8]), 56%; in assay [3] (at 50.0 µM) it was 94.5% (active); in assay [4] (setting [7]), 6%; in assay [4] (setting [8]) it was 31%; in assay [4] (at 50.0 µM), 61.1%. For the same molecule, the growth inhibition in assay [5] (setting [7]) was 3%; in assay [5] (setting [8]), 44%; in assay [5] (at 50.0 µM), 85% (active); in assay [6] (setting [7]), 3%; in assay [6] (setting [8]), 51%; in assay [6] (at 50.0 µM) it was 93% (active).
Consider `Cc1ccc(NC(=S)SCc2ccc(Cl)cc2)cc1C`, for which the growth inhibition in assay [1] (setting [7]) was 12%; in assay [1] (setting [8]), 94% (active); in assay [1] (at 50.0 µM), 94.9% (active); in assay [2] (setting [7]), -5%; in assay [2] (setting [8]), 60%; in assay [2] (at 50.0 µM), 98.2% (active). The growth inhibition was 1% in assay [3] (setting [7]); 94% (active) in assay [3] (setting [8]); 98% (active) in assay [3] (at 50.0 µM); -4% in assay [4] (setting [7]); 34% in assay [4] (setting [8]); 86.8% (active) in assay [4] (at 50.0 µM). The growth inhibition in assay [5] (setting [7]) was 18%; in assay [5] (setting [8]) it was 68%; in assay [5] (at 50.0 µM) it was 97.5% (active); in assay [6] (setting [7]), 1%; in assay [6] (setting [8]), 82% (active); in assay [6] (at 50.0 µM), 98.6% (active).
For `CCc1cc2c(c3[nH]ccc13)[C@@H](C)C[C@H]2C`, the growth inhibition in assay [1] (setting [7]) is -3%; in assay [1] (setting [8]), 99% (active); in assay [1] (at 50.0 µM) it was 73% (active); in assay [2] (setting [7]) it was 3%; in assay [2] (setting [8]) it was 99% (active); in assay [2] (at 50.0 µM), 84.2% (active). Further, the growth inhibition in assay [3] (setting [7]) was 0%; in assay [3] (setting [8]), 99% (active); in assay [3] (at 50.0 µM), 84.8% (active); in assay [4] (setting [7]) it was -3%; in assay [4] (setting [8]), 98% (active); in assay [4] (at 50.0 µM) it was 84.3% (active). Moreover, the growth inhibition in assay [5] (setting [7]) was 9%; in assay [5] (setting [8]), 98% (active); in assay [5] (at 50.0 µM), 91.5% (active); in assay [6] (setting [7]) it was 2%; in assay [6] (setting [8]), 99% (active); in assay [6] (at 50.0 µM), 88.5% (active).
In the case of `Oc1ccc(O)c2nc3ccccc3nc12`, the growth inhibition is 20% in assay [1] (setting [7]); 97% (active) in assay [1] (setting [8]); 50.8% in assay [1] (at 50.0 µM); 3% in assay [2] (setting [7]); 97% (active) in assay [2] (setting [8]); 33.8% in assay [2] (at 50.0 µM). In addition, the growth inhibition was 8% in assay [3] (setting [7]); 98% (active) in assay [3] (setting [8]); 24.1% in assay [3] (at 50.0 µM); 2% in assay [4] (setting [7]); 98% (active) in assay [4] (setting [8]); -1.85% in assay [4] (at 50.0 µM). In addition, the growth inhibition was 6% in assay [5] (setting [7]); 98% (active) in assay [5] (setting [8]); 68.2% in assay [5] (at 50.0 µM); 24% in assay [6] (setting [7]); 97% (active) in assay [6] (setting [8]); 76.4% (active) in assay [6] (at 50.0 µM).
As for `CCCCCCCCCCCCNC(=O)C[n+]1ccc(C(N)=O)cc1`, the growth inhibition in assay [1] (setting [7]) is -34%; in assay [1] (setting [8]), 72% (active); in assay [1] (at 50.0 µM), 61.2%; in assay [2] (setting [7]), -6%; in assay [2] (setting [8]) it was 61%; in assay [2] (at 50.0 µM) it was 49%. The growth inhibition was 1% in assay [3] (setting [7]); 77% (active) in assay [3] (setting [8]); 74.2% (active) in assay [3] (at 50.0 µM); -6% in assay [4] (setting [7]); 86% (active) in assay [4] (setting [8]); 24.6% in assay [4] (at 50.0 µM). Further, the growth inhibition in assay [5] (setting [7]) is -9%; in assay [5] (setting [8]), 94% (active); in assay [5] (at 50.0 µM), 29.2%; in assay [6] (setting [7]), 0%; in assay [6] (setting [8]) it was 92% (active); in assay [6] (at 50.0 µM), 41.8%.
